hgDAF12 agonist – activates the H. glycines DAF-12 receptor ligand-binding domain | activation, % at 6.8 µM | AID 687014 | 370,000 tested, 1.8% active | HEK293 GAL4-hgDAF12 UAS-luciferase reporter, agonist luminescence; normalized to butyrate control;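 active = activation above a cutoff set at the mean of all screened compounds plus 3 SD, cut at about 10% in these data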;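 also: 0% = DMSO wells and 100% = sodium butyrate wells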
ssDAF12 agonist – S. stercoralis DAF-12 activation, primary screen. HEK293 ssDAF-12/GRIP1 lit1-tk-luc reporter, luminescence; % of 3 µM dafachronic acid response. activation, % at 6.8 µM. 370,000 tested, 1% active. AID 652126;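 active = activation above the mean over all tested compounds plus 3 SD, cut at about 0.9% in these data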;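 also: 0% = DMSO-only wells and 100% = 3 µM delta7-dafachronic acid wells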
DAX1 inh-1 – blocks DAX1 repression of SF-1 activated StAR promoter; HEK293T StAR-luciferase reporter, SF-1/DAX-1 repression relief; inhibition, % at 6.8 µM; 370,000 tested, 1.1% active;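 active = inhibition above the mean over all tested compounds plus 3 SD, cut at about 3.6% in these data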;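 also: 0% = DAX-1 cells with DMSO and 100% = cells lacking DAX-1 with DMSO; higher inhibition means more luminescence from relief of DAX-1 repression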
Wee1 stabilizer – blocks degradation of human Wee1 kinase; P30291; HeLa Luc-Wee1K328M stability, luciferase luminescence; 100% = proteasome inhibitor MG132 effect; reporter increase, % at 5 µM; 220,000 tested, 1.2% active;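 active = activation above the mean of all tested compounds plus 3 SD, set per screening run, cut at about 8.8% in these data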;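 also: cells exposed to compound for 20 h before luminescence read; 0% = DMSO alone and 100% = MG132 at 30 µM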
hcDAF-12 act – H. contortus DAF-12 activation, primary screen | HEK293 hcDAF-12 lit1-tk-luc reporter, luminescence; 0% DMSO, 100% Δ7-dafachronic acid | activation, % at 6.8 µM | 370,000 tested, 1.4% active | AID 652067;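 active = activation above the mean of all tested compounds plus 3 SD, cut at about 5.5% in these data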;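 also: 100% = response to 3 µM Δ7-dafachronic acid high control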
DAX1 inh-2 – inhibitors of human orphan nuclear receptor DAX1 (NR0B1). P51843. HEK293 Gal4-DAX1 luciferase reporter, luminescence. inhibition, % at 6.75 µM. 340,000 tested, 0.99% active. AID 504766;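 active = inhibition above the mean over all tested compounds plus 3 SD, cut at about 4.2% in these data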;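 also: 0% = DAX1-transfected cells with DMSO and 100% = empty-vector control cells with DMSO; inhibition shows as a rise in luminescence from relieved DAX1 repression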
Target sequence (P51843 207-470 limits assumed): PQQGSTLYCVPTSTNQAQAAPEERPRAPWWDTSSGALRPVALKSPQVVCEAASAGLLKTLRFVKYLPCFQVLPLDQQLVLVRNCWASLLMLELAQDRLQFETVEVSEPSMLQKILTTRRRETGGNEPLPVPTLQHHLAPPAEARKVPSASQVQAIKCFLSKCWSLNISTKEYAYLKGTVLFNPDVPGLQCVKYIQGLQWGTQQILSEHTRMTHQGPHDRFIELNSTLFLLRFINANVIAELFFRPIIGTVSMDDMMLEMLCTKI
Starred values were filed as active, the others as inactive. Most compounds without a hit are left out; they make up all but 4.6% or so of the library.

Screening Cc1cccc(N(Cc2ccccc2)C(=O)CN2C(=O)NC3(CCCC3)C2=O)c1 returned hgDAF12 agonist -2.3, ssDAF12 agonist -1.1, DAX1 inh-1 -0.1, hcDAF-12 act 0.6 and DAX1 inh-2 0.3.
`CN(CCc1ccccc1)C(C(=O)Nc1ccc2c(c1)OCCO2)C1CC1` (centres undefined) gave hgDAF12 agonist 1.6, ssDAF12 agonist -1.2, DAX1 inh-1 0.7 and hcDAF-12 act 0.2.
Screening O=NN(CC(=O)NNc1ccccc1)CC(=O)NNc1ccccc1 returned hgDAF12 agonist -2.6, ssDAF12 agonist -1.3, DAX1 inh-1 2.1 and hcDAF-12 act -2.1.
`O=c1c2c(nc3n1CCCCC3)sc1c(O)c(Br)ccc12` gave hgDAF12 agonist 5.9, ssDAF12 agonist -0.1, DAX1 inh-1 4.4*, Wee1 stabilizer 3.3, hcDAF-12 act 4.0 and DAX1 inh-2 1.8.
Cc1nc2cc(-c3cccc(F)c3)nn2c(N2CCN(C(=O)c3ccco3)CC2)c1C was read as hgDAF12 agonist 3.7, ssDAF12 agonist 0.7, DAX1 inh-1 0.1, Wee1 stabilizer -1.6, hcDAF-12 act 5.8* and DAX1 inh-2 -0.1.
Screening O=C1N/C(=C/c2ccsc2)C(=O)N1c1ccccc1 returned hgDAF12 agonist 11.8*, ssDAF12 agonist -0.7, DAX1 inh-1 0.4, Wee1 stabilizer 6.7, hcDAF-12 act 0.1 and DAX1 inh-2 2.8.
COc1cccc(-c2cccc(NC(=O)C3CCN(C4CCOCC4)CC3)c2)c1 was read as hgDAF12 agonist -0.8, ssDAF12 agonist 1.5*, DAX1 inh-1 1.1, hcDAF-12 act -0.1 and DAX1 inh-2 1.5.
CCc1ccc(/C=C2/SC(N3CCOCC3)=NC2=O)cc1 was read as hgDAF12 agonist 4.0, ssDAF12 agonist -1.1, DAX1 inh-1 -0.6, Wee1 stabilizer 0.7, hcDAF-12 act -0.7 and DAX1 inh-2 -0.1.
Screening N#C/C(C(=O)Nc1ccc(Cl)cc1)=C(/S)Nc1ccccc1 returned hgDAF12 agonist 0.7, ssDAF12 agonist -1.2, DAX1 inh-1 -0.2, hcDAF-12 act -0.8 and DAX1 inh-2 -1.0.
`Cc1cc(=O)[nH]c(N/N=C/c2ccc(F)cc2)n1` gave hgDAF12 agonist -0.4, ssDAF12 agonist 1.3*, DAX1 inh-1 0.2, hcDAF-12 act -0.6 and DAX1 inh-2 1.4.
`Cc1cc(C(=O)CSc2nc3ccc(Cl)cc3[nH]2)c(C)n1C` gave hgDAF12 agonist -1.6, ssDAF12 agonist -0.7, DAX1 inh-1 0.1, Wee1 stabilizer -1.3, hcDAF-12 act 0.6 and DAX1 inh-2 0.0.
COc1ccccc1NC(=S)NC(=O)CCc1ccccc1 was read as hgDAF12 agonist -0.3, ssDAF12 agonist -0.7, DAX1 inh-1 -0.5, hcDAF-12 act -0.5 and DAX1 inh-2 0.8.
For Cc1cc(C(=O)N2CCN(S(=O)(=O)c3ccc(C)c(C)c3)CC2)no1 the results were hgDAF12 agonist 1.1, ssDAF12 agonist -0.9, DAX1 inh-1 -0.6, hcDAF-12 act -2.8 and DAX1 inh-2 0.7.
For COc1ccccc1C(=O)NC(=S)NNC(=O)c1sc2ccccc2c1Cl the results were hgDAF12 agonist 0.2, ssDAF12 agonist -0.5, DAX1 inh-1 0.3, Wee1 stabilizer -0.2, hcDAF-12 act 3.0 and DAX1 inh-2 0.8.
Screening Cc1ccc2oc(-c3ccc(NC(=O)CC(C)C)cc3)nc2c1 returned hgDAF12 agonist 10.8*, ssDAF12 agonist -0.4, DAX1 inh-1 2.5, Wee1 stabilizer 2.5, hcDAF-12 act 2.4 and DAX1 inh-2 2.0.
Oc1cccc(C=NCc2ccccc2)c1O was read as hgDAF12 agonist -0.7, ssDAF12 agonist -1.0, DAX1 inh-1 -0.6, Wee1 stabilizer -3.2, hcDAF-12 act -0.8 and DAX1 inh-2 -1.2.
`CSCCC(NC(=O)c1ccco1)C(=O)NC1CCC(C)CC1` (centres undefined) gave hgDAF12 agonist 2.4, ssDAF12 agonist -0.9, DAX1 inh-1 3.7*, hcDAF-12 act 2.8 and DAX1 inh-2 -0.3.
For COc1ccccc1-c1cncc(NC(C)=O)n1 the results were hgDAF12 agonist 3.3, ssDAF12 agonist 0.6, DAX1 inh-1 -1.4 and hcDAF-12 act -0.7.
`COc1ccccc1N1CCN(C(=O)c2ccc(CS(=O)(=O)c3ccccc3OC)o2)CC1` gave hgDAF12 agonist -5.5, ssDAF12 agonist -1.4, DAX1 inh-1 -0.8, Wee1 stabilizer 9.8*, hcDAF-12 act -0.8 and DAX1 inh-2 -2.0.
`Cc1ccc(NC(=O)COC(=O)C2=COCCO2)c([N+](=O)[O-])c1` gave hgDAF12 agonist -1.3, ssDAF12 agonist -1.4, DAX1 inh-1 -0.6, Wee1 stabilizer 9.3*, hcDAF-12 act 1.2 and DAX1 inh-2 0.1.
`COc1ccc(C(=O)N2CCOCC2c2cc(C(=O)NCc3ccccc3)no2)cc1` (centres undefined) gave hgDAF12 agonist -3.6, ssDAF12 agonist -1.1, DAX1 inh-1 -0.2 and hcDAF-12 act -0.7.
O=C(Nc1ccccc1)c1ccc2snnc2c1 was read as hgDAF12 agonist 4.7, ssDAF12 agonist -1.0, DAX1 inh-1 -0.3, Wee1 stabilizer 2.9, hcDAF-12 act -1.9 and DAX1 inh-2 2.0.
Fc1ccc(NC(=S)Nc2cccnc2)c(F)c1F was read as hgDAF12 agonist 0.9, ssDAF12 agonist -1.4, DAX1 inh-1 -0.2, Wee1 stabilizer 9.5*, hcDAF-12 act 1.8 and DAX1 inh-2 0.6.
`CCCCCn1nnnc1C1(C)CN(S(C)(=O)=O)CC(=O)N1Cc1ccco1` (centres undefined) gave hgDAF12 agonist 5.9, ssDAF12 agonist -0.3, DAX1 inh-1 0.0 and hcDAF-12 act -1.0.
`COC(=O)c1cc(-c2cccc(C#N)c2)c(=O)n2c1CCC2` gave hgDAF12 agonist -0.6, ssDAF12 agonist -0.3, DAX1 inh-1 -1.3 and hcDAF-12 act -2.9.
CCCCN(C(=O)c1oc2ccc(OCC)cc2c1C)c1c(N)n(CC(C)C)c(=O)[nH]c1=O was read as hgDAF12 agonist -0.1, ssDAF12 agonist -0.8, DAX1 inh-1 4.2*, hcDAF-12 act 1.9 and DAX1 inh-2 0.0.
For C/C(Cn1cnc([N+](=O)[O-])n1)=N\NC(=O)c1ccccc1O the results were hgDAF12 agonist 8.0, ssDAF12 agonist -1.0, DAX1 inh-1 0.8, Wee1 stabilizer 5.4, hcDAF-12 act 1.3 and DAX1 inh-2 1.0.
`Cc1cc(NC(=O)C(C)Sc2nc(-c3cccs3)nc3ccccc23)no1` (centres undefined) gave hgDAF12 agonist 1.1, ssDAF12 agonist -1.0, DAX1 inh-1 2.2, hcDAF-12 act -1.6 and DAX1 inh-2 4.5*.
Screening O=C(O)c1cccc(NC(=S)NC(=O)c2ccncc2)c1 returned hgDAF12 agonist 3.0, ssDAF12 agonist -1.1, DAX1 inh-1 -0.4, Wee1 stabilizer -0.7, hcDAF-12 act -0.3 and DAX1 inh-2 0.2.
